CYP2C19 act: cytochrome P450 2C19 (human) activation | P33261 | recombinant CYP2C19, luciferin-H EGE luminescence; active compounds read high; 0 = fully inhibited enzyme, 1 = untreated enzyme | activation factor at 5 µM | 96,000 tested, under 10 active | AID 1025;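 active = activation factor of at least 2 at 5 µM in the primary screen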;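 also: 0 = wells with 2.5 mM tranylcypromine and 1 = vehicle-only wells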
CYP2C9 act: increases human cytochrome P450 2C9 activity; recombinant CYP2C9, luciferin-H conversion, luminescence; active compounds read high; factor 1 = untreated enzyme, 0 = blocked; activation factor at 5 µM; 96,000 compounds, 1.4% hits; AID 1024;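 active = activation factor of 2 or more for CYP2C9 at a 5 µM dose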;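 also: 0 = sulfaphenazole-blocked wells and 1 = vehicle-only wells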
CYP2C19 inhib: human CYP2C19 inhibition; CYP2C19 Supersomes, luciferin-H EGE luminescence, 30 min; 96,000 compounds, 21% hits; P33261; inhibition, % at 5 µM;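 active = CYP2C19 inhibition above a set limit at 5 µM in the primary screen, cut at about 50% in these data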;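 also: plate controls were negative control wells for no effect and 2.5 mM tranylcypromine positive control for full effect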
D1 allo mod: D1 dopamine receptor (human) allosteric modulation; P21728; HEK293 D1, CRE-luciferase, dopamine EC30 potentiation; actives deviate in either direction; B-score at 10 µM; 58,000 compounds, 5.9% hits;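 active = luminescence count or its row- and column-corrected plate score outside the 99.7% band of the plate's sample wells, on either side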
CYP2C9 inh: inhibitors of human CYP2C9. CYP2C9 Supersomes, luciferin-H conversion, luminescence. inhibition, % at 5 µM. 96,000 compounds, 20% hits. AID 777;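 active = blocking of liver enzyme CYP2C9 beyond about 50% at 5 µM, limit read from the data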
hDAT+cocaine: changed human dopamine transporter uptake under cocaine IC80. 110,000 compounds, 1.3% hits. LLC-PK1 hDAT cells, [14C]-dopamine uptake with cocaine IC80; actives deviate in either direction. B-score at 10 µM;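 active = Z score or B-score, a plate-position-corrected score, falls beyond the plate's 99.7% confidence bounds, in either direction; inactive = both scores lie inside the 99.7% bounds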;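 also: scored against the spread of the other compound wells on the same plate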
Target sequence (Q01959 whole entry, looked up): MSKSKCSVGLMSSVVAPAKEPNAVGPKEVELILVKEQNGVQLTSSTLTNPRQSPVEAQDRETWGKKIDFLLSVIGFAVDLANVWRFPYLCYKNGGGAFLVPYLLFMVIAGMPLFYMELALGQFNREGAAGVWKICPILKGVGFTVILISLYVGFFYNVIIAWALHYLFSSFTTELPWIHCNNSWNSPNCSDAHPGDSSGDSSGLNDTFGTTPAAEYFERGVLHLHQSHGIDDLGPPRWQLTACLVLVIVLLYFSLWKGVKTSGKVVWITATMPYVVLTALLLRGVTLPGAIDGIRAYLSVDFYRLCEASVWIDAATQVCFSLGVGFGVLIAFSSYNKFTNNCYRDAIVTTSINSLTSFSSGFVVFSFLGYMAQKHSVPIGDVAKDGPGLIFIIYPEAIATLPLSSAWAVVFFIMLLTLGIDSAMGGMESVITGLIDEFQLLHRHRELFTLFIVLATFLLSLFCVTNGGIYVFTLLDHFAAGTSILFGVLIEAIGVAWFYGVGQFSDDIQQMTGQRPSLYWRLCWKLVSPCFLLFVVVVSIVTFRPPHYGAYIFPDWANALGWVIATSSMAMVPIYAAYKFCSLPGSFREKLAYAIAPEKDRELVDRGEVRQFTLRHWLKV
The depositor's hits bear a star; . = no result given. Sampled rows, rich in hits. Any-hit rate of the full collection: about 28%.

SMILES | CYP2C19 act | CYP2C9 act | CYP2C19 inhib | D1 allo mod | CYP2C9 inh | hDAT+cocaine
COc1cc(S(=O)(=O)N2CCC(C(N)=O)CC2)c(C)cc1C | 0.3 | 3* | 69* | -0.07 | -200 | -1.1
CN(C)CCCC1(O)c2ccccc2C=Cc2ccccc21 | . | . | . | . | . | -0.54
O=C(CN(C(=O)CSc1nnc(COc2ccccc2)o1)c1ccc(F)cc1)NC1CCCC1 | 0.8 | 0.9 | 16 | 0.85 | 14 | 1.2
CC(C)CNS(=O)(=O)c1ccc(CCC(=O)NCc2ccco2)cc1 | . | . | . | -0.94 | . | 0.29
Cc1ccc(S(=O)(=O)Nc2ccc(NC(=O)CN3CCCCC3)c(Cl)c2)cc1 | 0.3 | 0 | 71* | . | 100* | 1
COc1ccc(OC)c(NC(=O)c2ccccc2OC(C)=O)c1 | . | . | . | . | . | -0.56
COc1cc(C(c2sc3nc(C)nn3c2O)N2CCc3ccccc3C2)cc(OC)c1OC (stereo not given) | 0.2 | 0.7 | 84* | -1.1 | 33 | 1.8
COc1ccc(-c2nc3ccccc3[nH]2)cc1 | 0.4 | 0.6 | 65* | . | 35 | 0.9
CCn1c(SCC(=O)NCc2ccccc2)nc2c(c1=O)SC(C)C2 (stereo not given) | 0.7 | 0.4 | 30 | . | 61* | 1.8
Cn1c(=O)n(Cc2ccc(Cl)cc2)c2ccccc21 | 0.2 | 0.7 | 76* | . | 34 | -0.17
CNC(=O)COC(=O)c1ccc(-c2nc3ccccc3s2)s1 | 0.1 | 0.3 | 94* | . | 72* | 0.01
CCc1nc(N2CCN(C(=O)c3ccco3)CC2)c2oc3ccccc3c2n1 | 0.1 | 0.1 | 95* | 0.0047 | 92* | 2.8*
O=C(NC1CCCCC1)C(c1ccco1)N(Cc1ccco1)C(=O)c1ccco1 (stereo not given) | 0.4 | 0.4 | 65* | -0.75 | 63* | -0.027
CC(=Nc1ccccc1)c1sc2ccccc2c1O | 0.6 | 0.7 | 39 | . | 33 | 2.3*
O=C(CSc1nc2ccc(Cl)cc2o1)NCc1ccc2c(c1)OCO2 | 0.8 | 0.4 | 23 | . | 61* | -1.1
CCOc1ccc(N2C(=O)CS/C2=N/NC(=O)COc2ccc3ccccc3c2)cc1 | 0.9 | 0.7 | 14 | . | 28 | 2.4*
Cc1cc2ncn(-c3ncnc4sc5c(c34)CCCC5)c2cc1C | 0.2 | 0.3 | 83* | . | 66* | 1.6
CN(c1cccc(NC(=O)COc2ccc(Cl)cc2Cl)c1)S(C)(=O)=O | . | . | . | . | . | -0.5
COc1cc(/C=N/NC(=O)CCn2c3ccccc3c3ccccc32)ccc1O | 0.4 | 0.3 | 60* | . | 65* | 0.57
Cc1ccccc1NC1=C(Cl)C(=O)OC1OC(=O)c1ccco1 (stereo not given) | 0.7 | 0.5 | 28 | . | 48 | 0.34
Cc1ccc(C2=CC(c3ccccc3)n3ncnc3N2)c(C)c1 (stereo not given) | . | . | . | . | . | 0.03
COc1ccc(C(=O)NNC(=S)NC(=O)c2cc(-c3ccccc3)nc3ccccc23)cc1 | 0.9 | 0.6 | 8 | . | 42 | .
CCC(=O)c1cc(-c2nc3ccccc3n2C)n(C)c1 | 0.4 | 0.3 | 56* | 0.27 | 65* | 1.2
O=C(O)c1c[nH]c2ccc(S(=O)(=O)N3CCOCC3)cc12 | 1 | 1.1 | 0 | . | -11 | -0.4
CCOc1ccccc1-c1nc(-c2ccc(NC(=O)Cc3ccc(OC)cc3)cc2)no1 | 0.4 | 1.9 | 56* | 0.36 | -90 | -0.092
SMILES | CYP2C19 act | CYP2C9 act | CYP2C19 inhib | D1 allo mod | CYP2C9 inh | hDAT+cocaine
CN(C)CCCN1C(=O)C(O)=C(C(=O)c2cc3ccccc3o2)C1c1ccccn1 (stereo not given) | . | . | . | -1.4 | . | .
O=C1NC2c3ccccc3C(=O)N2c2c1cnn2-c1ccccc1 (stereo not given) | . | . | . | -0.26 | . | 0.3
Cc1ccccc1CN(c1ccc(C(=O)N2CCc3ccccc3C2)cc1)S(C)(=O)=O | 0.5 | 0.4 | 55* | . | 63* | -3.2*
COc1ccc(C(=O)Cn2c(Br)nc3c2c(=O)n(C)c(=O)n3C)cc1 | 1.1 | 1.1 | -7 | 0.73 | -8 | 0.26
COc1ccc(C(=O)n2nc(C)cc2Nc2ccccc2)cc1 | 1 | 0.2 | 2 | . | 75* | 0.47
COc1cc(-c2nnc(SCC(=O)Nc3cc(C)on3)n2C)cc(OC)c1O | 1 | 1 | 5 | -0.4 | -2 | -0.24
CC12CN3CC(C)(CN(C1)C3c1ccc3c(c1)OCO3)C2=O (stereo not given) | 0.5 | 1.1 | 53* | -0.02 | -13 | -0.61
Cc1csc(NC(=O)c2ccc(C)c(S(=O)(=O)N3CCCCC3)c2)n1 | 0.9 | 0.7 | 14 | -0.13 | 27 | 2
O=C(COC(=O)Cc1ccc(S(=O)(=O)N2CCCCC2)s1)Nc1ccc2c(c1)OCO2 | 0.3 | 0 | 66* | . | 98* | -1.9
O=C1CC(C2CCCO2)C(=O)N1c1cccc(Cl)c1 (stereo not given) | 1 | 1.2 | -3 | -0.54 | -17 | -0.75
COC(=O)c1ccc(C(=O)OCc2nc3cc4ccccc4cc3[nH]2)cc1 | . | . | . | . | . | -0.97
O=C(CN(Cc1ccc2c(c1)OCO2)C(=O)CNS(=O)(=O)c1ccccc1)NCC1CCCO1 (stereo not given) | 0.8 | 0.9 | 21 | -0.62 | 9 | -0.49
Cn1c(=Nc2ccccc2)sc2ccccc21 | 0.2 | 0.6 | 81* | . | 41 | -2.1
COC(=O)c1ccsc1NC(=O)CSc1nnnn1-c1ccccc1SC | 0.9 | 2* | 6 | 1.3 | -98 | -0.96
Cc1cc2ccc(C)c(C)c2nc1SCC(=O)c1cccs1 | 1.1 | 0.7 | -9 | . | 30 | -1.2
COc1ccccc1NC(=S)NCCc1ccccc1 | 0.2 | 0.9 | 82* | . | 5 | 0.008
Cc1ccc2cccc(S(=O)(=O)Nc3ccc4c(c3)OCO4)c2n1 | 0 | 0.7 | 100* | -0.014 | 25 | 0.47
COc1ccc(-c2cc(=O)n(-c3nc4ccccc4[nH]3)[nH]2)cc1 | 1.2 | 0.7 | -22 | . | 28 | 0.092
COc1ccc(-c2csc(C)n2)cc1OC | 0.9 | 0.8 | 12 | . | 18 | 1.3
CN(c1cccc(NC(=O)CSc2ccc(Cl)cc2)c1)S(C)(=O)=O | 0.7 | 0.6 | 25 | . | 45 | 0.015
CCOC(=O)c1sc(NC(=O)c2ccc(S(=O)(=O)N3CCOCC3)cc2)cc1C | 1.1 | 1.1 | -15 | 0.78 | -10 | 0.068
C#CCOC(=O)c1ccccc1C(=O)n1nnc2ccccc21 | 0.1 | 0.3 | 88* | -0.52 | 66* | -0.056
Cc1cccc(C2=N/C(=C\c3cccnc3)C(=O)O2)c1 | 0.9 | 1.2 | 8 | . | -16 | 0.49
Cn1ncc(C#N)c1NC(=O)C1CC(c2ccc(Cl)cc2)=NO1 (stereo not given) | 0.3 | 0.7 | 72* | . | 31 | 0.51
S=C(c1ccc[nH]1)N1CCOCC1 | . | . | . | . | . | 0.027
Cc1nnc(NC(=O)CSc2nnc(-c3ccc(S(=O)(=O)N4CCCC4)cc3)n2C)s1 | . | . | . | 0.094 | . | -0.44
COc1ccc2nc3c(cc2c1)c(NC(=O)c1cccs1)nn3CC(C)C | 0.2 | 0.1 | 78* | -2.4 | 93* | .

Screening data (PubChem BioAssay)
